Screening data deposited in PubChem BioAssay by National Center for Advancing Translational Sciences (NCATS).
An excerpt weighted towards active compounds, which were near 2.8% of everything screened.
Pol eta inh-1: inhibitors of human DNA polymerase eta; Q9Y253; recombinant Pol eta, fluorescent DNA replication assay; Potency, µM (series often up to 114 µM), hits mostly inhibitors; AID 588591; hit rate 1.2% among 390,000
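Pol eta (10 nM) was preincubated with compounds for 15 min at room temperature, after which fluorescent replication substrate (50 nM final) was added to start the reaction. Fluorescence was read kinetically at 0 and 10 min.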
POLB inh: inhibitors of human DNA polymerase beta; P06746; Pol beta primer extension/strand displacement, fluorescence kinetic; Potency, µM (highest dose often 114 µM), usual class: inhibitors; hit rate 1.3% among 340,000
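Enzyme-only controls used 10 nM Pol beta; buffer lacking enzyme served as negative control. Compound preincubated 15 min, then 50 nM substrate added; 0 and 10 min reads at room temperature.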
Pol kappa inh-1: blocks human DNA polymerase kappa activity | Potency, µM (doses to about 107 µM), usual class: inhibitors | Q9UBT6 | AID 588579 | purified Pol kappa, fluorescent DNA synthesis assay, 10 min | hit rate 0.53% among 400,000
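10 nM Pol kappa preincubated 15 min at room temperature with compounds, then reaction started with substrate at 50 nM final. Fluorescence read kinetically at 0 and 10 min; buffer-only wells served as negative control.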
POLI inh: blocks human DNA polymerase iota activity; Q9UNA4; Pol iota fluorescent replication assay, 10 min; Potency, µM (top dose mostly 115 µM), hits mostly inhibitors; hit rate 1% among 390,000; AID 588590
Target sequence (Q9UNA4 whole entry, looked up): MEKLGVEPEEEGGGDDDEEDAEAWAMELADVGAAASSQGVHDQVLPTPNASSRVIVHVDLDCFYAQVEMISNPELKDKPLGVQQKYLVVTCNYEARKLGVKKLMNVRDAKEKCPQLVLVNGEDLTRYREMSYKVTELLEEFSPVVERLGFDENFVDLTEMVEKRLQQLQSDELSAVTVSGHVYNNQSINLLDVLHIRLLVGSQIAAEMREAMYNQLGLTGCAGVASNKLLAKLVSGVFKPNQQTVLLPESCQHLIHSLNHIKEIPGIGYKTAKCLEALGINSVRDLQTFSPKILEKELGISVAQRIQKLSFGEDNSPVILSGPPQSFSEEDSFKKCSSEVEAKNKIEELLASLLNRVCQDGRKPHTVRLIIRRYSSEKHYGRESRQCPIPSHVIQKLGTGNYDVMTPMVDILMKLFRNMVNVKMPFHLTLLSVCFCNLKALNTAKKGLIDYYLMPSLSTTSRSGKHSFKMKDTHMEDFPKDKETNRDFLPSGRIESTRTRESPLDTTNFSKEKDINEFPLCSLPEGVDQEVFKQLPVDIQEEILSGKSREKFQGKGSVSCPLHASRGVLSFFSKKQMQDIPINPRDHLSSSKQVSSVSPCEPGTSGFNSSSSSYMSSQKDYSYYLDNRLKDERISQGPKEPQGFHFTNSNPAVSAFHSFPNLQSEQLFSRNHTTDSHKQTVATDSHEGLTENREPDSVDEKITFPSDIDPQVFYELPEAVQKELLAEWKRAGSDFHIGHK
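Pol iota at 10 nM preincubated 15 min with compounds at room temperature; reaction started with fluorescent substrate, 50 nM final. Fluorescence read kinetically at 0 and 10 min; buffer-only wells as negative control.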
FEN1 inh-1: blocks human flap endonuclease 1; P39748; Recombinant FEN1 flap cleavage, fluorescence, 15 min; Potency, µM (doses to about 114 µM), actives largely listed as inhibitors; hit rate 0.35% among 390,000; further: nearly all actives have a fitted effect of over 65% in size
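Recombinant FEN1 (10 nM) was preincubated with pin-transferred compounds for 15 min at room temperature, then flap DNA substrate (50 nM final) was added. Plates were read at 0 and 15 min, and normalized concentration–response data were fitted to a four-parameter Hill equation.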
PI5P4K alpha inh: blocks human PI5P4K alpha kinase activity. hit rate 1.2% among 330,000. max response, %. AID 652105. PI5P4Kalpha enzyme, ADP-Glo luminescence, 60 min; active compounds read low; active means max response of -50% or lower; inconclusive means between -30% and -50%; inactive means -30% or higher; further: value at the top dose of about 77 µM
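Single end-point luminescence (ADP-Glo) quantified ADP from PI5P4Kalpha turnover; ATP 5 microM final, 1 h at RT, 0.1% CHAPS and 0.28 mM EGTA in HEPES pH 7.4.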
Pol kappa inh-2: confirmation of human DNA polymerase kappa inhibitors | purified Pol-kappa, fluorescent strand-displacement substrate | AID 720501 | Potency, µM, hits mostly inhibitors | hit rate 76% among 920 | shares compounds with Pol eta inh-1
Pol eta inh-2: Pol eta (human) inhibition, cherry-pick confirmation; shares compounds with Pol eta inh-1; Pol eta primer extension, TAMRA/BHQ fluorescence, 10 min; Potency, µM, actives largely listed as inhibitors; hit rate 64% among 2,600; AID 720502
FEN1 inh-2: FEN1 inhibition, cherry-pick retest. shares compounds with FEN1 inh-1. FEN1 flap cleavage, TAMRA/BHQ2 fluorogenic DNA substrate. Potency, µM, most hits filed as inhibitors. hit rate 79% among 880. AID 720498; further: nearly all actives have a fitted effect of over 60% in size
Numbers stand for hits. Unless noted, the call rests on the fitted dose curve; in most records, active means well fitted curve in the direction sought with a large enough effect; inconclusive means small, poorly fitted or top-dose-only effect, or another doubt; inactive means no such curve, though single readings can be large; an effect the other way counts as inactive or inconclusive.

What do the screens show for `Cc1ccc2nc3sc(C(=O)NCc4ccco4)cc3cc2c1`?
Pol eta inh-2: 75.7

How did O=C(Nc1ccc2[nH]c(=O)[nH]c2c1)c1ccc([N+](=O)[O-])o1 do in these assays?
Pol eta inh-1: 56.2µM; Pol kappa inh-1: inactive; POLI inh: inconclusive; FEN1 inh-1: inactive; PI5P4K alpha inh: inactive; Pol kappa inh-2: inconclusive; Pol eta inh-2: inconclusive; FEN1 inh-2: 42.6

What do the screens show for `Cc1c(Cl)cnc(NC(=O)COC(=O)c2ccc([N+](=O)[O-])s2)c1Cl`?
Pol eta inh-1: 17.8µM; POLB inh: 28.2µM; Pol kappa inh-1: inactive; POLI inh: 25.1µM; FEN1 inh-1: inconclusive; PI5P4K alpha inh: -78.5; Pol eta inh-2: 84.9; FEN1 inh-2: 8.49

What do the screens show for `N=C1/C(=C\c2coc3ccc(O)cc3c2=O)C(=O)N=C2SC=CN12`?
Pol eta inh-1: 12.6µM; POLB inh: 3.98µM; Pol kappa inh-1: inconclusive; POLI inh: inconclusive; FEN1 inh-1: 50.1µM; PI5P4K alpha inh: -69.5; Pol eta inh-2: 19; FEN1 inh-2: inconclusive

Results for CC(=O)N1CCn2c3c(c4cc(C)ccc42)CCCC31 (stereo unspecified) ?
Pol eta inh-1: inactive; POLB inh: inactive; Pol kappa inh-1: inactive; POLI inh: inactive; FEN1 inh-1: inactive; PI5P4K alpha inh: inactive

What do the screens show for `N#C/C(=C\c1cc(Cl)c(OCc2ccc(Cl)cc2)c(Cl)c1)C(N)=O`?
POLB inh: inactive

How did COc1ccc(/C=N/NC(=O)c2[nH]c3ccc(Cl)cc3c2-c2ccccc2)c(C(=O)O)c1OC do in these assays?
Pol eta inh-1: 79.4µM; POLB inh: inactive; Pol kappa inh-1: inactive; POLI inh: inactive; FEN1 inh-1: inconclusive; PI5P4K alpha inh: inactive; Pol eta inh-2: 37.9; FEN1 inh-2: 37.9

How did O=C(NCC1CCCO1)C(=O)NCC1CCCN1S(=O)(=O)c1ccccc1 (stereo unspecified) do in these assays?
Pol eta inh-1: inactive; Pol kappa inh-1: inactive; POLI inh: inactive; FEN1 inh-1: inactive; PI5P4K alpha inh: inactive

What do the screens show for `CCOc1cc(-c2ccc3c(c2)OCO3)cc(=[O+]CC)c2c(C)oc(C)c12`?
Pol kappa inh-1: 50.1µM; POLI inh: 50.1µM; FEN1 inh-1: 44.7µM; Pol kappa inh-2: inconclusive; Pol eta inh-2: 47.8; FEN1 inh-2: inconclusive

What do the screens show for `CC(=O)c1cccc(-n2c(CCC(=O)O)ccc2-c2ccccc2)c1`?
Pol eta inh-1: inactive; POLB inh: inconclusive; Pol kappa inh-1: inactive; POLI inh: inconclusive; FEN1 inh-1: inactive; PI5P4K alpha inh: inactive

How did CC(Sc1ccsc1[N+](=O)[O-])C(=O)NCc1ccccc1 (stereo unspecified) do in these assays?
POLB inh: inactive

How did COc1cc2cc3c(N)c(C(=O)Nc4sc(C)c(C)c4C#N)sc3nc2cc1OC do in these assays?
Pol eta inh-1: 28.2µM; POLB inh: 7.94µM; Pol kappa inh-1: 31.6µM; POLI inh: 7.94µM; FEN1 inh-1: 50.1µM; Pol eta inh-2: 30.1; FEN1 inh-2: 42.6

Results for CCOc1cc(/C=C2\SC(=S)N(C(C(=O)O)c3ccccc3)C2=O)ccc1O (stereo unspecified) ?
Pol eta inh-1: inconclusive; POLB inh: inconclusive; Pol kappa inh-1: inconclusive; POLI inh: 28.2µM; FEN1 inh-1: inconclusive; PI5P4K alpha inh: inactive; Pol kappa inh-2: 42.3; FEN1 inh-2: 84.9

What do the screens show for `CCOc1ccc(C(=O)Nc2ccc3c(c2)C(=O)NC3=O)cc1`?
Pol eta inh-1: inactive; POLB inh: inactive; Pol kappa inh-1: inactive; POLI inh: inactive; FEN1 inh-1: inactive; PI5P4K alpha inh: inactive
